Measured values published in ChEMBL document CHEMBL4513216, “Probing the Open Global Health Chemical Diversity Library for Multistage-Active Starting Points for Next-Generation Antimalarials” (ACS Infect Dis, 2020).
Screen size: about 69,000 compounds; about 8,600 (12%) showed an effect of 50% or more. Only a selection was taken, and strong results are over-represented in it overall.

tested on: Plasmodium berghei; assay: Screen against P. berghei liver stage (PbLuc), transformed with Luciferase, at 10uM; assay type: functional, HepG2; details: tested at 10 uM

Compared with `CC(=O)N1CCC(Cc2cncc(-c3c(C)n[nH]c3C)n2)C1` (stereo not given), `Cc1cnn(CCC(=O)N2CCCC(c3nc(C)c(C)s3)C2)c1` (stereo not given) is lower in INHIBITION: 28% for the first, -7.35% for the second.

Compared with `CN1CC(=O)N(c2cccnc2)CC12CCN(C(=O)c1cccn1C)C2` (stereo not given), `O=C(N1CCCC1)N1Cc2nccn2CC(COc2cccnc2)C1` (stereo not given) is higher in INHIBITION: -46.8% for the first, -21.1% for the second.

First: CCCOC(=O)NCCC1CN(c2cnn(C)c(=O)c2)CCO1 (stereo not given)
Second: CCS(=O)(=O)c1ccc(N2CCC(NC(=O)CCC(C)C)CC2)cc1
The INHIBITION of the first is higher: 45.3% for the first, 42.6% for the second.

First: CC(=O)NC(=O)C1(CCCc2ccncc2)CCN1 (stereo not given)
Second: CC(C)(CO)CCCNC(=O)NC1(c2ccccc2F)CC1
The INHIBITION of the first is higher: 12.3% for the first, 9.16% for the second.

Compared with `CSc1ccc(C(=O)N2CC(=O)N(Cc3ccccc3)CC(O)C2)cc1` (stereo not given), `OC(CNC1CCOCC1)c1cccc(OCc2ccccc2)c1` (stereo not given) is higher in INHIBITION: -42.1% for the first, 46.1% for the second.

Compared with `O=C(Cn1nc(Br)nc1Br)N1CCOCC1`, `O=C(CN1C(=O)CCC1=O)N1CCOCC1` is higher in INHIBITION: 15.5% for the first, 59.8% for the second.

First: O=C(CN1C(=O)CCC1=O)N1CCOC2(CCOCC2)C1
Second: O=C(c1ccc(-c2cccc3c2CCNC3)o1)N1CCOCC1
The INHIBITION of the first is lower: 32.4% for the first, 39.1% for the second.

Compared with `Cc1nc2[nH]cnc(Nc3ccn(C)n3)c-2n1`, `Cc1nn(C)c(C)c1CCNC(C)c1ccc(-n2ccnc2C)cc1` (stereo not given) is higher in INHIBITION: 25.9% for the first, 87.6% for the second.

Compared with `CC(C)CC(NC(=O)OC(C)(C)C)C(N)=O` (stereo not given), `CC(C)(C)NC(=O)CNC(=O)Nc1cc(-c2ccccc2)ns1` is higher in INHIBITION: 13.9% for the first, 26% for the second.

First: Cc1cccc(-c2nc3cc(S(=O)(=O)N4CCCC4)ccc3n2C)n1
Second: Cc1ccc(CNc2cc(C(=O)N3CCOCC3)nc(C)n2)cc1
The INHIBITION of the first is lower: -7.53% for the first, -3.72% for the second.

First: O=C(NCCOc1ccc2c(c1)OCO2)C1CC(=O)N(C2CC2)C1 (stereo not given)
Second: CC(C)N1CC(C(=O)NCc2cccnc2-n2cccn2)CC1=O (stereo not given)
The INHIBITION of the first is higher: 31.9% for the first, 6.2475% for the second.

Going from `O=C(N[C@H]1CN[C@H]2CCCO[C@H]21)c1cscn1` to `O=C(N[C@@H]1CN[C@@H]2CCCO[C@@H]21)c1cscn1`, the INHIBITION rises from 1.81% to 11.4%.

Going from `O=C(N[C@@H]1CN[C@H]2CCCO[C@H]21)c1cnccn1` to `O=C(O)c1c(-c2ccoc2)ncc2c1CCN(C1CCOC1)C2` (stereo not given), the INHIBITION falls from 52% to 21.6%.

Compared with `CNC(=O)CNC(=O)Nc1cc(-c2ccccc2)ns1`, `CC(C)C(=O)NCCCNC(=O)Nc1cc(-c2ccccc2)ns1` is lower in INHIBITION: 73.3% for the first, -89.2% for the second.

Going from `COc1cccc(CCC(=O)N2CCCC(c3nncn3C)C2)c1` (stereo not given) to `Cn1cnnc1C1CCCN(C(=O)c2cc(Cl)c(Cl)n2C)C1` (stereo not given), the INHIBITION falls from 4.71% to -10.1%.

First: COc1ccc(CN2CCCCCC2c2cccs2)c(OC)c1 (stereo not given)
Second: COc1ccc(OC)c(CN2CCCCCC2c2cccs2)c1 (stereo not given)
The INHIBITION of the first is lower: 10.2% for the first, 50.5% for the second.

Compared with `COc1cccc(CN2CCCCCC2c2sccc2C)c1O` (stereo not given), `COc1cccc(CN2CCCCCC2c2cccs2)c1O` (stereo not given) is higher in INHIBITION: 23.5% for the first, 33.2% for the second.

First: COc1cccc(CN2CCCCCC2c2cccc(F)c2)c1O (stereo not given)
Second: COc1cccc(CN2CCCCCC2c2cccc(C)c2)c1O (stereo not given)
The INHIBITION of the first is lower: -0.29% for the first, 56.1% for the second.

Compared with `COc1ccc(CN2CCCCCC2c2cccs2)c(O)c1` (stereo not given), `COc1cc(CN2CCCCCC2c2cccs2)cc(OC)c1O` (stereo not given) is higher in INHIBITION: 4.35% for the first, 50.8% for the second.

Going from `COc1cc(CN2CCCCCC2c2cccs2)cc(OC)c1OC` (stereo not given) to `COc1nsc2nc(C3CCCN3C(C)=O)ccc12` (stereo not given), the INHIBITION falls from 29.3% to 26.12%.

Compared with `CC1=Nc2c(c(O)nn2C(C)C)C(c2cnn(C)c2)S1` (stereo not given), `Cc1nn(C)c(C)c1CN(Cc1cccn1-c1ncccn1)C(C)C` is lower in INHIBITION: 21.7% for the first, -30.5% for the second.

Going from `CCCc1nccn1-c1ccc(C(C)O)cc1` (stereo not given) to `Cc1nccn1-c1ccc(C(C)NCCC(C)C)cc1` (stereo not given), the INHIBITION rises from -20.6% to 62.8%.

Going from `Cc1nccn1-c1ccc(N2CCC(NC(C)CC(C)C)CC2)cc1` (stereo not given) to `CCCC(C)NC1CCN(c2ccc(-n3ccnc3C)cc2)CC1` (stereo not given), the INHIBITION rises from 38.5% to 52.1%.

Going from `Cc1nccn1-c1ccc(CN2CC3C[C@@H](O)CN3C[C@@H]2C)cc1` (stereo not given in full) to `Cc1nccn1-c1ccc(C(C)NCCc2ccccn2)cc1` (stereo not given), the INHIBITION rises from -44.8% to 62.8%.

First: Cc1nccn1-c1ncccc1NC(=O)CCOCC(C)C
Second: CC(Cn1ccnc1)NC(=O)NCCc1ccccn1 (stereo not given)
The INHIBITION of the first is lower: 4.66% for the first, 46.5% for the second.

First: Cn1cc(C(NCCc2ccccn2)c2cccc(F)c2)cn1 (stereo not given)
Second: Cc1noc(C)c1C(=O)NCC(c1cccc(F)c1)N(C)C (stereo not given)
The INHIBITION of the first is higher: -1.75% for the first, -20.19% for the second.

Going from `CN(C)CCO[C@H]1CN(C(=O)c2cccs2)[C@@H]2COC[C@H]12` to `COc1ccc(C(C(=O)O)N(C)CCN2CCOCC2)c(C)c1` (stereo not given), the INHIBITION rises from -19.1% to 22.5%.

First: CN1Cc2[nH]nc(COCC3CC3)c2C1
Second: CCc1n[nH]c(=O)c(C(=O)N2CCSCC2)c1CC
The INHIBITION of the first is lower: -44.9% for the first, 39.3% for the second.

Going from `CCOC[C@@H]1CC[C@H]2[C@H](CCN2S(=O)(=O)c2ccc(F)cc2)O1` to `CC(NC(=O)NCC1(c2ccc(F)cc2)CC1)c1nncn1C` (stereo not given), the INHIBITION rises from -17.1% to 31.9%.

Going from `NCC1(c2cccc(C(F)(F)F)c2)CCOCC1` to `NCC1(c2cccc(F)c2)CCOCC1`, the INHIBITION rises from 8.47% to 50.2%.

First: NCC1(c2cccc(Br)c2)CCOCC1
Second: COc1cc(F)ccc1C(C(=O)O)N(C)CCN1CCCC1 (stereo not given)
The INHIBITION of the first is lower: -51.5% for the first, 40.9% for the second.

Going from `O=C(Cc1ccsc1)N1C[C@@H]2CN(Cc3ccoc3)CCO[C@@H]2C1` to `Cc1noc(C)c1C(=O)NCC(c1ccsc1)N(C)C` (stereo not given), the INHIBITION falls from 16.5% to -38.7%.

Compared with `CCc1noc(C)c1C(=O)NCC(c1ccc(C)cc1)N(C)C` (stereo not given), `CCc1ccc(C(CNC(=O)c2c(C)noc2C)N(C)C)cc1` (stereo not given) is higher in INHIBITION: -25.4% for the first, 58.9% for the second.

Going from `Cc1noc(C)c1C(=O)NCC(c1ccc(F)cc1)N(C)C` (stereo not given) to `COc1ccc(C(CNC(=O)c2c(C)noc2C)N(C)C)cc1` (stereo not given), the INHIBITION rises from 23.4% to 50.75%.

Going from `O=C(O)CNc1cc(-c2cc(C(=O)NC3CC3)ccn2)c2cc[nH]c2n1` to `COc1ccc(C(C(=O)O)N(C)CCN2CCCC2)c(C)c1` (stereo not given), the INHIBITION rises from -21.1% to 52.8%.
